Measurements from PubChem BioAssay AID1159580 (chemical genetic matrix, 2015).
Where “and” joins values, the source holds several entries; their conditions need not be identical. Identical values can stand only once. About 2,000 (36%) of roughly 5,500 compounds were called active. Another 18% or so got no clear call; they are omitted. Rule as the data show it: active = normalized growth mostly below about 0.91 (no sharp cut-off); inconclusive = no clear call, values can overlap the other calls; inactive = mostly above about 0.92. The list shows a part of the results.

Test: chemical genetic growth profiling, strain panel (AID 1159580);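 also: tested at 20 µM; growth read once vehicle control cultures reached saturation at 30 °C; 1 = growth at the plate median or of vehicle wells; lower values mean less growth of the strain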
Settings: S. cerevisiae deletion strains, growth OD

Measured: normalized growth

Cc1cccc(C)c1NC(=O)C1CCCCN1C (configuration not stated)
inactive: locus YAL013W, strain DEP1, stronger effect = lower value 1.02 | locus YAL021C, strain ccr4, stronger effect = lower value 1.02 | locus YAL026C, strain drs2, stronger effect = lower value 0.993 | locus YAL030W, strain snc1, stronger effect = lower value 0.985 | locus YBL061C, strain skt5, stronger effect = lower value 0.979 | locus YBR009C, strain hhf1, stronger effect = lower value 0.989 | locus YBR021W, strain FUR4, stronger effect = lower value 1 | locus YBR023C, strain chs3, stronger effect = lower value 0.991 | locus YBR171W, strain sec66, stronger effect = lower value 0.977 | locus YBR229C, strain ROT2, stronger effect = lower value 1.01 | locus YBR231C, strain swc5, stronger effect = lower value 0.993 | locus YBR279W, strain paf1, stronger effect = lower value 0.991 | locus YCL011C, strain gbp2, stronger effect = lower value 0.988 | locus YCL016C, strain dcc1, stronger effect = lower value 0.995 | locus YCL029C, strain bik1, stronger effect = lower value 1.02 | locus YCL061C, strain MRC1, stronger effect = lower value 0.975 | locus YCL069W, strain vba3, stronger effect = lower value 0.983 | locus YCR088W, strain abp1, stronger effect = lower value 0.992 | locus YDL005C, strain med2, stronger effect = lower value 0.982 | locus YDL035C, strain GPR1, stronger effect = lower value 1.01 | locus YDL040C, strain nat1, stronger effect = lower value 0.986 | locus YDL074C, strain BRE1, stronger effect = lower value 1 | locus YDL101C, strain DUN1, stronger effect = lower value 1.01 | locus YDL134C, strain PPH21, stronger effect = lower value 0.99 | locus YDL185W, strain tfp1, stronger effect = lower value 1.01 | locus YDL192W, strain arf1, stronger effect = lower value 1.01 | locus YDR001C, strain nth1, stronger effect = lower value 0.985 | locus YDR069C, strain doa4, stronger effect = lower value 1 | locus YDR101C, strain arx1, stronger effect = lower value 1 | locus YDR137W, strain rgp1, stronger effect = lower value 0.984 | locus YDR150W, strain NUM1, stronger effect = lower value 1 | locus YDR159W, strain sac3, stronger effect = lower value 0.983 | locus YDR162C, strain NBP2, stronger effect = lower value 0.994 | locus YDR195W, strain ref2 0.986 | locus YDR297W, strain sur2, stronger effect = lower value 0.992 | locus YDR318W, strain mcm21, stronger effect = lower value 1.01 | locus YDR334W, strain swr1, stronger effect = lower value 0.982 | locus YDR335W, strain msn5, stronger effect = lower value 0.989 | locus YDR388W, stronger effect = lower value 1.01 | locus YDR392W, strain spt3, stronger effect = lower value 0.996 | locus YDR502C, strain sam2, stronger effect = lower value 1.01 | locus YEL003W, strain gim4, stronger effect = lower value 0.986 | locus YEL037C, strain rad23, stronger effect = lower value 0.996 | locus YEL061C, strain CIN8 (second series), stronger effect = lower value 0.992 | locus YEL061C, strain CIN8, stronger effect = lower value 1 | locus YER015W, strain faa2, stronger effect = lower value 0.988 | locus YER016W, strain bim1, stronger effect = lower value 0.983 | locus YER110C, stronger effect = lower value 1.02 | locus YER111C, strain swi4, stronger effect = lower value 0.994 | locus YER155C, strain BEM2 (second series), stronger effect = lower value 0.982 | locus YER155C, strain BEM2, stronger effect = lower value 0.99 | locus YER167W, strain BCK2, stronger effect = lower value 1 | locus YFR010W, strain ubp6, stronger effect = lower value 0.984 | locus YGL078C, strain dbp3, stronger effect = lower value 1.01 | locus YGL086W, strain mad1, stronger effect = lower value 1 | locus YGL167C, strain pmr1, stronger effect = lower value 0.995 | locus YGL173C, strain kem1, stronger effect = lower value 0.988 | locus YGL227W, strain vid30, stronger effect = lower value 0.98 | locus YGL240W, strain doc1, stronger effect = lower value 0.981 | locus YGL248W, strain PDE1, stronger effect = lower value 1 | locus YGL253W, strain hxk2, stronger effect = lower value 0.982 | locus YGR078C, strain PAC10, stronger effect = lower value 0.996 | locus YGR135W, strain pre9, stronger effect = lower value 1 | locus YGR229C, strain SMI1, stronger effect = lower value 1 | locus YGR252W, strain gcn5, stronger effect = lower value 0.963 | locus YHR013C, strain ard1, stronger effect = lower value 0.96 | locus YHR027C, strain rpn1, stronger effect = lower value 0.986 | locus YHR030C, strain SLT2, stronger effect = lower value 1 and 1.01 | locus YHR079C, strain IRE1 (second series), stronger effect = lower value 1.01 | locus YHR079C, strain IRE1, stronger effect = lower value 1.03 | locus YHR094C, strain hxt1, stronger effect = lower value 1.01 | locus YHR129C, strain ARP1, stronger effect = lower value 1.01 | locus YHR142W, strain chs7, stronger effect = lower value 0.987 | locus YHR200W, strain rpn10, stronger effect = lower value 1 | locus YIL066C, strain RNR3, stronger effect = lower value 0.999 | locus YIL073C, strain SPO22, stronger effect = lower value 1.01 | locus YIL125W, strain kgd1, stronger effect = lower value 1.01 | locus YIR030C, strain dcg1, stronger effect = lower value 1.01 | locus YJL092W, strain hpr5, stronger effect = lower value 0.986 | locus YJL095W, strain BCK1 (second series), stronger effect = lower value 0.989 | locus YJL095W, strain BCK1, stronger effect = lower value 1.02 and 0.998 | locus YJL115W, strain asf1, stronger effect = lower value 0.996 | locus YJL129C, strain trk1, stronger effect = lower value 1.01 | locus YJL134W, strain LCB3, stronger effect = lower value 1.01 | locus YJL154C, strain vps35, stronger effect = lower value 0.994 | locus YJL164C, strain tpk1, stronger effect = lower value 0.987 | locus YJL166W, strain qcr8, stronger effect = lower value 0.993 | locus YJL168C, strain set2, stronger effect = lower value 1.01 | locus YJL187C, strain SWE1 (second series), stronger effect = lower value 1.01 | locus YJL187C, strain SWE1, stronger effect = lower value 0.985 | locus YJR043C, strain POL32, stronger effect = lower value 1.02 | locus YJR066W, strain TOR1, stronger effect = lower value 0.986
